Screen size: about 44,000 compounds; fewer than 10 were called active. Calls follow the shape of the dose curve; as a rule, active = well fitted activation curve with a large enough effect; inconclusive = small, poorly fitted or top-dose-only effect, or another doubt; inactive = no such curve, though single readings can be large or run the other way. The list is a sample of the results.
Biological target: Beta-2 adrenergic receptor (Homo sapiens) (UniProt P07550)
Test: qHTS assay of beta-arrestin-biased ligands of beta2-adrenergic receptor: NCGC Sytravon Library Screen;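 also: 0% = DMSO and full agonism = EC100 isoproterenol or metaproterenol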
Details: HTLA Tango cells, beta-arrestin recruitment, luciferase luminescence, 18 h; series mostly up to 46.1 µM; activation: at the top concentration
Text: The concept of biased agonism is an emerging concept of molecular pharmacology which proposes that seven transmembrane receptors (7TMRs) or G protein-coupled receptors (GPCRs), exist in multiple signaling conformations and complexes and that ligands (either agonists or antagonists) can induce signaling biased responses for distinct signal transduction cascades. […] Furthermore, accumulating evidence over the last decade has drawn attention to a novel function of beta-arrestins as signal transducers that scaffold various signaling molecules upon activation of 7TMRs. […] This beta-arrestin-biased signaling presumably leads to distinct physiological outcomes from those by G protein activation. Additionally, the active receptor conformations which prefer on this beta-arrestin signaling are likely different from those activating G protein signaling. […] The goal of this screening project will be to discover and optimize novel beta-arrestin-biased ligands for beta2-AR signaling. A luminescent cell-based assay for beta2-AR-mediated agonism, known as the Tango assay, has been validated in which ligand binding of a recombinant beta2-AR and subsequent recruitment of a recombinant beta-arrestin lead to the release of the transcriptional activator tTA, which upregulates transcription of a tTA-responsive luciferase gene. […] Compounds from the NCGC Sytravon Library collection were screened as a concentration-titration series that ranged from 46 microM to 0.6 nM. NIH Molecular Libraries Probe Production Network [MLPCN] NIH Chemical Genomics Center [NCGC] MLPCN Grant: Fast-track/HHSN271700800025C PI: Bryan Roth and Bob Lefkowitz
Tango cells were dispensed into white, solid, tissue-culture-treated 1536-well plates at 1500 cells/well in DMEM, containing 1% fetal bovine serum (FBS). Then, 23 nL of compounds or DMSO were delivered to each well using a pin tool. Plates were incubated at 37 degrees C, 5% CO2 for 18 hr. Then 2.5 uL luminescent substrate mix (in-house prepared: 150 mM Tris-Cl, pH 7.6, 3 mM MgCl2, 1% Triton X-100, 5 mM DTT, 0.5 mM CoA, 0.15 mM ATP, 0.44 mM D-luciferin, final concentrations) was added to each well. Plates were then incubated for 15 minutes at room temperature, and subsequently measured on a ViewLux plate reader for luminescent signal using a clear filter with a 10 second exposure and 2x binning. The %Activity was determined from the corrected luminescence values. […] Concentration-response curves were fitted to the signals arising from the resulting luminescence. The concentration-effect curves were then classified based on curve quality (r2), response magnitude and degree of measured activity, and compounds were subsequently categorized based on their curve class.

Sequence of Beta-2 adrenergic receptor (Homo sapiens) (P07550 whole entry, looked up): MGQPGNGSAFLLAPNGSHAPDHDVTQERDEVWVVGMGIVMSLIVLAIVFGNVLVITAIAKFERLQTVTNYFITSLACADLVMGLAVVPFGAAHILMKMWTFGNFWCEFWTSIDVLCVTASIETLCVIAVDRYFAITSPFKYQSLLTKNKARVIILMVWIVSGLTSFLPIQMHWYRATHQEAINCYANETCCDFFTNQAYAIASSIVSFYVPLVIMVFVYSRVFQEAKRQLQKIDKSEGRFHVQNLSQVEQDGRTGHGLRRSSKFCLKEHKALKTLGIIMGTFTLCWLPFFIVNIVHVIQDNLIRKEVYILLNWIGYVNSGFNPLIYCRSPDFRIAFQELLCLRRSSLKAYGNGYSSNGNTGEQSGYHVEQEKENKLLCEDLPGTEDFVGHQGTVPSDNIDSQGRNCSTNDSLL

activation, inactive:
CCOc1ccc(CNC(=O)c2cc(=O)[nH]c3ccc(S(=O)(=O)N4CCCCC4)cc23)cc1 -0.314%
O=C(CC(NCc1cccnc1)C(=O)O)Nc1ccc(O)cc1 (stereo not drawn) 0.126%
CCc1nc2onc(C)c2c(=O)n1CC(=O)O -1.3%
CCCCc1nn2c(=O)cc(COC(=O)c3cccc(NC(=O)COc4ccccc4)c3)nc2s1 0.38%
COc1ccccc1C(=O)OCc1cc(=O)n2nc(-c3cccs3)sc2n1 -0.913%
CCOc1ccccc1CNC(=O)Nc1cn(CC(C)C)c(=O)c2ccccc12 0.473%
CC(=O)Nc1cc(C(=O)NCc2ccc(F)cc2Cl)ccc1Sc1ccc(Cl)cc1 0.0643%
O=S(=O)(c1ccc(Cl)cc1)c1nnn2c1nc(NC1CCCC1)c1sccc12 3.34%
CC(C)(C)c1ccc(C(=O)NCC(c2ccco2)S(=O)(=O)c2ccc(F)cc2)cc1 (stereo not drawn) -0.628%
COc1ccc(CCNc2nc(-c3ccc(Cl)cc3)cc(C(F)(F)F)n2)cc1OC 0.359%
CCOc1ccc(Nc2ncnc3scc(-c4ccc(OC)cc4)c23)cc1 0.966%
Cc1cccc(NC(=O)CSc2nnc(CNC(=O)c3cccc(C)c3)n2-c2ccccc2)c1 0.652%
Cc1c(C(=O)NCc2ccccc2Br)oc2ccc3c(c12)C(=O)CC(C)(C)O3 0.769%
O=c1c(NCc2cccs2)nccn1-c1ccccc1 -0.476%
COc1ccccc1Nc1c2c(nc3ccc(NC(=O)/C=C/c4cc(OC)c(OC)c(OC)c4)cc13)CCCC2 -0.0014%
CC(=O)N1CCc2cc(Br)cc(S(=O)(=O)CCC(=O)NCCc3ccc(Cl)cc3)c21 -1.89%
Cc1ccccc1CNC(=O)C1CCCN(S(=O)(=O)N(C)c2ccc(F)cc2)C1 (stereo not drawn) -0.584%
CCOc1cccc(CNC(=O)c2ccc(N3CCCC3)c(NC(=O)Nc3ccccc3CC)c2)c1 0.0293%
Cc1ccc(CN2CCC(CNC(=O)c3cnn(-c4ccccc4Cl)c3C3CCN(C(=O)OC(C)(C)C)CC3)CC2)cc1 -0.282%
COc1cc(OC)c(NC(=O)Cc2ccc(-n3c(C)nc4cccnc43)cc2)cc1Cl 0.0247%
COc1ccc2c(c1)c(N1CCCC1=O)c(C(=O)Nc1ccc(OC)c(Cl)c1)n2C 1.84%
O=C(CC1N=C2c3ccccc3N=C(SCc3ccc(F)cc3)N2C1=O)NCc1cccs1 (stereo not drawn) 10.6%
CCOc1ccc(C(=O)c2cn(Cc3ccc(F)cc3)c3ccc(F)cc3c2=O)cc1 -0.931%
COc1ccccc1CNC(=O)CCn1c(=O)c2ccccc2n(CC(=O)Nc2ccc(Br)cc2F)c1=O -1.31%
CCOc1ccc(N(CC)S(=O)(=O)N2CCCC(C(=O)NCc3ccc(Cl)cc3)C2)cc1 (stereo not drawn) 2.98%
COC(=O)c1cc(S(=O)(=O)N2CCN(c3cc(Cl)ccc3C)CC2)c[nH]1 0.398%
Cc1ccc(Cl)cc1NC(=O)CSc1nc2ccccc2nc1Cc1ccccc1 -0.671%
COC(=O)c1ccc2c(c1)N(CC(=O)Nc1ccc(C)c(C)c1)C(=O)c1ccccc1S2 0.0004%
CCc1ccccc1NC(=O)CSc1nnc(-c2ccccc2)c(-c2ccccc2)n1 0.425%
COc1ccc(-c2c(C)c3ccc(O)c(CN4CCN(C)CC4)c3oc2=O)cc1OC 0.151%
CCOC(=O)c1ccc2c(c1)N(Cc1cccc(OC)c1)C(=O)c1ccccc1S2(=O)=O -1.14%
CCN(Cc1ccccc1)Cc1c(O)ccc2c(=O)c(-c3ccc(Cl)cc3Cl)coc12 0.878%
COC(=O)c1ccc(Cn2c(SCC(=O)N(C)c3ccccc3)nc3ccccc32)cc1 0.519%
Cc1ccc(CNC(=O)CCNS(=O)(=O)c2ccc3c(c2)oc(=O)n3C)cc1 0.362%
CSc1ccc(CCNC(=O)c2cc(C)nc3c2c(C)nn3-c2cccc(F)c2)cc1 1.93%
COc1cc(NC(=O)c2cc3ccc4cccnc4c3[nH]2)cc(OC)c1OC 1.03%
CCCCCn1c(=O)[nH]c2cc(C(=O)Nc3ccc(F)cc3)ccc2c1=O 0.0091%
Cc1ccc(NC(=O)Nc2sc3nc4n(c(=O)c3c2C)CCC(C)CC4)c(Cl)c1 (stereo not drawn) 0.293%
Cc1ccc(-n2ncc(C(=O)N(C)Cc3ccccc3)c2-n2cccc2)cc1 -1.39%
COc1ccccc1NC(=O)C1=C(C)Nc2ncnn2C1c1sccc1C (stereo not drawn) -0.49%
Cc1ccc(CNC(=O)CCC(=O)N2CC(C)Sc3ccccc32)cc1 (stereo not drawn) -0.354%
COc1ccccc1N1CCN(CCCNC(=O)c2cnn(-c3ccccc3Cl)c2C2CCN(C(=O)OC(C)(C)C)CC2)CC1 0.105%
Cc1ccc(Cl)cc1NC(=O)C(C)n1nnc2sc(-c3ccccc3)cc2c1=O (stereo not drawn) -0.567%
Cc1ccc(Cl)cc1NC(=O)Cc1ccc(-n2c(C)nc3cccnc32)cc1 1.55%
Cc1cc2c(cc3c(SCc4nc(-c5ccccc5)oc4C)nnc(C)n32)o1 -0.472%
Cc1ccc(-c2nn3c(=O)cc(CN4CCN(C(=O)Nc5cccc(C(F)(F)F)c5)CC4)nc3s2)cc1 -0.373%
Cc1ccccc1NC(=O)Cn1c(=O)n(CCc2ccccc2)c(=O)c2ccccc21 -2.33%
CCCn1c2ccccc2c2cnn(CC(=O)N(CC)c3cc(C)ccc3C)c(=O)c21 0.931%
O=C(COc1ccc(Cl)cc1)Nc1ccccc1OCc1cc(=O)n2ccccc2n1 -0.53%
CCc1ccccc1NC(=O)CCOc1ccccc1 -1.06%
CCC(C(=O)Nc1cc(OC)ccc1OC)n1c(=O)c(C(F)(F)F)nc2ccccc21 (stereo not drawn) 0.639%
Cc1ccc(CN2COc3cc(C)c4c(oc(=O)c5ccccc54)c3C2)cc1 0.158%
COc1ccc(OC)c(-c2csc(-c3c(N)c(C(=O)c4ccccc4)n4ccccc34)n2)c1 -3.81%
COc1ccc(CNC(=O)c2ccc3c(c2)nc2n3CCOC2)c(OC)c1 1.39%
CCOC(=O)c1scc(-c2ccc(C)cc2)c1S(=O)(=O)Nc1cc(C)ccc1C -0.489%
CCN(CCCNC(=O)c1ccc(Sc2ccc(C)cc2)c(NC(C)=O)c1)c1cccc(C)c1 0.426%
CCOc1cccc(NC(=O)c2ccc(F)c(S(=O)(=O)N(CC)c3cccc(C)c3)c2)c1 0.916%
COc1ccc(C(=O)c2oc3ccccc3c2NC(=O)COc2cccc(C)c2)cc1 -1.04%
Cc1ccccc1OCc1ccc(-c2nc(C#N)c(N3CCCCC3)o2)o1 -3.83%
CCCCc1nn2c(=O)cc(COC(=O)c3ccc(NC(=O)c4ccccc4C)cc3)nc2s1 0.536%
COC(=O)NNC(=O)C1CCC(C)CC1 (stereo not drawn) -1.45%
CCc1nnc2c3ccccc3nc(N3CCN(c4ccc(C)cc4C)CC3)n12 -0.66%
CCOc1ccc(CNC(=O)Cn2cc3c(n2)-c2c(oc(C(=O)N4CCCC4)c2C)CC3)cc1 3.6%
CCOCCc1nn2c(=O)cc(COC(=O)CNC(=O)c3ccc(C(C)(C)C)cc3)nc2s1 0.68%
CCC(=O)N1CCc2cc(Br)cc(S(=O)(=O)NCc3ccc(Cl)cc3)c21 -1.73%
Cc1nc2nc(NCc3cccc(Br)c3)[nH]n2c(=O)c1Cc1ccccc1 0.0099%
COc1ccc(NC(=O)C(c2ccccc2)N2Cc3ccccc3C2=O)cc1 (stereo not drawn) 5.73%
Cc1nc2sc(C)c(C)n2c(=O)c1S(=O)(=O)NCCc1ccc(Cl)cc1 -0.232%
CCOc1ccc(OCC)c(NS(=O)(=O)c2ccc3[nH]c(=O)ccc3c2)c1 -0.327%
COc1ccc(S(=O)(=O)NCCSc2nnnn2-c2ccccc2)cc1 0.743%
Cc1ccccc1CNC(=O)CCCn1nc(C)c2sc3ccccc3c2c1=O -2.1%
COc1cccc(N2CC(NC(=O)/C=C\c3ccccc3)CC2=O)c1 (stereo not drawn) -3.35%
O=C(CSc1ncc(-c2ccccc2)[nH]1)Nc1ccc(F)cc1F 0.53%
COc1ccc(Cl)cc1NC(=O)CCC(=O)c1ccc(C)cc1 0.0498%
Cc1c(NC(=O)C(C)(C)C)cccc1-c1nc2ccccc2s1 -1.11%
Cc1nn(CC(=O)O)c(=O)c2cc3cc(F)ccc3n12 0.588%
CCc1ccc(N(CC)C(=O)CCn2cnc3onc(-c4ccc(F)cc4)c3c2=O)cc1 -0.94%
COc1ccc(CCNC(=O)c2cnc3sc(N4CCCCCC4)nn3c2=O)cc1OC -0.913%
CCCn1c(=N)c(C(=O)NCc2ccccc2)cc2c(=O)n3cccc(C)c3nc21 -0.961%
COc1ccc(CCNC(=O)c2cc(=O)c3c(C)cc(C)cc3o2)cc1OC 0.0788%
Cc1ccc(S(=O)(=O)N2CCc3cc(C(=O)Nc4ccc(Cl)cc4C)ccc32)cc1 -1.36%
COc1cccc(NC(=O)CSC2=Nc3ccccc3C3=NC(CC(=O)NC4CCCCC4)C(=O)N23)c1 (stereo not drawn) 7.44%
CCCCOc1ccc(CNC(=O)c2ccc3c(c2)N(C)C(=O)C2CCCCN32)cc1 (stereo not drawn) 0.39%
COc1ccccc1NC(=O)c1oc2ccccc2c1NC(=O)C(C)C 0.779%
COc1ccc(CCNc2ncnc3onc(-c4ccc(Cl)cc4)c23)c(OC)c1 0.556%
Cc1csc2nc(COC(=O)c3ccc(NC(=O)COc4ccccc4F)cc3)cc(=O)n12 -0.993%
COc1ccc(N2CCN(C(=O)C3CCCN(C(=O)c4cc5sccc5n4C)C3)CC2)cc1 (stereo not drawn) 0.138%
O=C(COc1ccccc1F)OCc1cc(=O)n2nc(C3CCCCC3)sc2n1 1.96%
CCC1CCCCN1Cc1c(O)ccc2c(=O)c(Oc3ccccc3Cl)c(C(F)(F)F)oc12 (stereo not drawn) 0.136%
Cc1cc(=O)n(CC(=O)Nc2cccc([N+](=O)[O-])c2)c(-n2nc(C)cc2C)n1 -2.64%
CCOC(=O)c1c(C)[nH]c(CCC(=O)NCCCN2CCN(c3cc(C)ccc3C)CC2)c1C -0.282%
COc1cc(Nc2nc(-c3ccc(OC)c(OC)c3)nc3ccccc23)cc(OC)c1 -2.01%
Cc1cc(C)cc(OC(C)C(=O)Nc2nc3c(s2)CCCC3)c1 (stereo not drawn) -3.8%
COCCn1c(SCC(=O)c2cc(C)ccc2C)nc2cc(C(=O)NC3CCCC3)ccc2c1=O 3.01%
CCOc1ccccc1NC(=O)CCn1cnnn1 0.955%
Cc1ccc(N(C)C(=O)C2CCN(S(=O)(=O)c3ccc4c(c3)CCCN4C(=O)C3CCC3)CC2)cc1 0.721%
CC(=O)Nc1ccc(S(=O)(=O)NCC2CCC(C(=O)NCCc3ccccc3)CC2)cc1 (stereo not drawn) -1.06%
CCOc1ccccc1C(=O)NC1(C(F)(F)F)C(=O)Nc2c1c(=O)[nH]c(=O)n2-c1ccc(F)cc1 (stereo not drawn) 0.333%
CCN(CC)S(=O)(=O)c1nnc(NC(=O)COc2ccccc2Cl)s1 -1.05%
COc1ccc(-c2cccc(NS(=O)(=O)c3cc(C)c(OC)c(C)c3C)c2)nn1 0.997%
O=C(NC1(C(F)(F)F)N=C(c2ccccc2)N(C2CCCCC2)C1=O)c1ccccc1F (stereo not drawn) -2.01%
Cc1ccc(CCNC(=O)c2ccc3c(c2)nc2n3CCC(C)C2)cc1 (stereo not drawn) 0.0449%
Cc1ccccc1NC(=O)Cn1c(=O)n(CCCCC(=O)NCc2ccccc2Cl)c(=O)c2ccccc21 0.686%
